Results on 3 molecules are retold here after PubChem BioAssay AID602376 (Johns Hopkins Ion Channel Center, 2012).

Potency and affinity values are given separately. Results filed as inconclusive are left out. Values without a mark were called inactive.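 Rule for the calls: active = raises choline transporter activity at one or more tested doses and gives a fitted dose-response curve; inconclusive = no clear call, values can overlap the other calls; inactive = no choline transporter activation at any dose, or no curve.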

For this assay, the target named is High affinity choline transporter 1 (Homo sapiens) (UniProt Q9GZV3). In words: CHT activators, dose response, cell-based, 10-point CRC, membrane potential dye (AID 602376). As to conditions: HEK293-CHT, choline-induced membrane potential dye, cells express CHT LV-AA mutant; series mostly up to 67 µM; percent activation: at the top concentration.
High affinity choline transporter 1 (Homo sapiens), sequence (Q9GZV3 whole entry, looked up): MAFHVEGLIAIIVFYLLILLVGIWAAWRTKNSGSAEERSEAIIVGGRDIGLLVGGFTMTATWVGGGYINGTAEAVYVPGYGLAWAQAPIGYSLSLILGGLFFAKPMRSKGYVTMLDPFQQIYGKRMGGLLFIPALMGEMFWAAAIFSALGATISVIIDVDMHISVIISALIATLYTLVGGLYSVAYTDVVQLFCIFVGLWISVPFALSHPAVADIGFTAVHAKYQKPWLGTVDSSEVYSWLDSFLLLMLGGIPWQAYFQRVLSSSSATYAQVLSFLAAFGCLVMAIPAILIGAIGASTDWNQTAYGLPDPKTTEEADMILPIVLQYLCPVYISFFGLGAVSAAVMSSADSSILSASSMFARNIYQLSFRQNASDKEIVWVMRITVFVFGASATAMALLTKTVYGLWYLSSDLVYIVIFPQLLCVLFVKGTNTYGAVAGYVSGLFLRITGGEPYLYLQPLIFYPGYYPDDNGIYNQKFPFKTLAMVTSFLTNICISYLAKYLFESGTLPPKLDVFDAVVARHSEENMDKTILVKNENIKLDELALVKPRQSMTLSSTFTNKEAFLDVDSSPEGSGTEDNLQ
Consider `CCCCCn1c(=O)c(C(=O)NCc2ccncc2)c(O)c2ccccc21`, for which the “percent activation” value is 78.3%.

Consider `COc1ccc(C2NCc3ccc4c(c3-n3cccc32)OCO4)cc1O` (stereo not drawn), for which the “percent activation” value was 112%.

`CCCOC(=O)c1ccc(-[n+]2c(-c3ccccc3)cc(-c3ccccc3)cc2-c2ccccc2)cc1`: the “percent activation” value was 105%.
